Consider 15 compounds from PubChem BioAssay.

Experiment [1] has as its target Nuclear receptor coactivator 3 (Homo sapiens) (UniProt Q9Y6Q9). The experiment can be described thus: NCOA3 GAL4-fusion reporter inhibition – cell-based, luminescence, quadruplicate, confirmation (AID 588792;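 active means mean inhibition over 43.08%, the solvent-only control mean plus 3 SD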;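 further: 0% = DMSO treated cells and 100% = gossypol at 36 µM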). Conditions: HEK293 GAL4-SRC3 luciferase reporter, at 3.6 µM, stronger effect = higher value.
For experiment [2], the system named is transactivating tegument protein VP16 (Human herpesvirus 1), Gal4-VP16 luciferase reporter. The experiment can be described thus: repression of VP16-driven luciferase reporter – cell-based, luminescence, high throughput, counter-screen for SRC3 inhibitor project (AID 588794; in the data active means inhibition above about 30%). Conditions: mammalian cells, at 3.6 µM, stronger effect = higher value. On the technique in general: A reporter such as luciferase makes a cellular process visible.

In experiment [3] the target is Nuclear receptor coactivator 1 (Homo sapiens) (UniProt Q15788). The experiment can be described thus: NCOA1 GAL4-fusion reporter inhibition – cell-based, luminescence, quadruplicate, confirmation (AID 588820;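 active means mean inhibition above 46.68%, the untreated control wells mean plus 3 SD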;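 further: 0% = DMSO wells and 100% = gossypol 36 µM treated wells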). Conditions: HEK293 GAL4-SRC1 luciferase reporter, at 3.6 µM, stronger effect = higher value.
The nature of experiment [4]: repression of VP16-driven luciferase reporter – cell-based, luminescence, high throughput, counter-screen for SRC1 inhibitor project (AID 588824; in the data active means inhibition above about 25%). Particulars: cell-based VP16 transactivation luciferase luminescence; at 3.6 µM; stronger effect = higher value.
Experiment [5] is described as follows: StAR promoter reporter inhibitors, counter-screen for LRH-1 inverse agonist project, cell-based, luminescence, high throughput (AID 651611; in the data active means inhibition above about 28%). Conditions: StAR promoter luciferase reporter counterscreen, at 3.6 µM, stronger effect = higher value. For orientation: Counterscreens check selectivity or assay interference.
Experiment [6] concerns the target Nuclear receptor subfamily 5 group A member 2 (Homo sapiens) (UniProt O00482). The experiment can be described thus: NR5A2 activity suppression in reporter cells – cell-based, luminescence, confirmation (AID 651613; in the data active means inhibition above about 42%;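 further: HEK293T cells co-transfected with LRH-1 and StAR promoter luciferase reporter; 0% = vehicle wells and 100% = parental cells lacking receptor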). Particulars: cell-based LRH-1 luciferase reporter, inverse agonism; at 3.6 µM; stronger effect = higher value.
The target of experiment [7] is Steroidogenic factor 1 (Homo sapiens) (UniProt Q13285). The experiment can be described thus: inverse agonism at SF1 nuclear receptor – cell-based, luminescence, high throughput, counter-screen for LRH-1 inverse agonist project (AID 651614; in the data active means inhibition above about 44%;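 further: cells cotransfected with StAR promoter reporter and SF1 expression vector; 0% = vehicle on cells with receptor and 100% = vehicle on cells lacking receptor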). Particulars: cell-based SF1 luciferase reporter, at 3.6 µM, stronger effect = higher value.
The nature of experiment [8]: compounds suppressing VP16-driven luciferase signal – cell-based, luminescence, high throughput, counter-screen for LRH-1 inverse agonist project (AID 651615; in the data active means inhibition above about 33%). Particulars: Gal4-VP16 luciferase reporter cells, at 3.6 µM, stronger effect = higher value.
For experiment [9], the system named is transactivating tegument protein VP16 (Human herpesvirus 1). The experiment can be described thus: compounds suppressing VP16-driven luciferase signal – cell-based, luminescence, single concentration, counter-screen for SRC2 inhibitor project (AID 652007). Particulars: cell-based VP16 transactivation luciferase reporter, at 8.9 µM, stronger effect = higher value.
Experiment [10] has as its target Nuclear receptor coactivator 2 (Homo sapiens) (UniProt Q15596). The experiment can be described thus: inhibition of GAL4-SRC2 driven luciferase expression – cell-based, luminescence, HEK293, triplicate, confirmation (AID 652008;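 active means mean inhibition above 46.5%, the solvent-only control mean plus 3 SD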;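 further: 0% = DMSO-treated cells and 100% = Gossypol at 36 µM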). Particulars: HEK293 GAL4-SRC2 luciferase reporter, at 8.9 µM, stronger effect = higher value.

Values without a mark were called inactive. Activity calls are given as the source filed them. Unless noted, no stated cut-off is given here; in the data, active means inhibition above about 36%; inactive means the rest. Bridge positions count the residues as written; N and C are the ends. Square brackets hold non-standard residues; d marks the D form. Peptide text beside a SMILES is read from it.

Nuclear receptor coactivator 3 (Homo sapiens), sequence (Q9Y6Q9 whole entry, looked up, the tested form may be a part): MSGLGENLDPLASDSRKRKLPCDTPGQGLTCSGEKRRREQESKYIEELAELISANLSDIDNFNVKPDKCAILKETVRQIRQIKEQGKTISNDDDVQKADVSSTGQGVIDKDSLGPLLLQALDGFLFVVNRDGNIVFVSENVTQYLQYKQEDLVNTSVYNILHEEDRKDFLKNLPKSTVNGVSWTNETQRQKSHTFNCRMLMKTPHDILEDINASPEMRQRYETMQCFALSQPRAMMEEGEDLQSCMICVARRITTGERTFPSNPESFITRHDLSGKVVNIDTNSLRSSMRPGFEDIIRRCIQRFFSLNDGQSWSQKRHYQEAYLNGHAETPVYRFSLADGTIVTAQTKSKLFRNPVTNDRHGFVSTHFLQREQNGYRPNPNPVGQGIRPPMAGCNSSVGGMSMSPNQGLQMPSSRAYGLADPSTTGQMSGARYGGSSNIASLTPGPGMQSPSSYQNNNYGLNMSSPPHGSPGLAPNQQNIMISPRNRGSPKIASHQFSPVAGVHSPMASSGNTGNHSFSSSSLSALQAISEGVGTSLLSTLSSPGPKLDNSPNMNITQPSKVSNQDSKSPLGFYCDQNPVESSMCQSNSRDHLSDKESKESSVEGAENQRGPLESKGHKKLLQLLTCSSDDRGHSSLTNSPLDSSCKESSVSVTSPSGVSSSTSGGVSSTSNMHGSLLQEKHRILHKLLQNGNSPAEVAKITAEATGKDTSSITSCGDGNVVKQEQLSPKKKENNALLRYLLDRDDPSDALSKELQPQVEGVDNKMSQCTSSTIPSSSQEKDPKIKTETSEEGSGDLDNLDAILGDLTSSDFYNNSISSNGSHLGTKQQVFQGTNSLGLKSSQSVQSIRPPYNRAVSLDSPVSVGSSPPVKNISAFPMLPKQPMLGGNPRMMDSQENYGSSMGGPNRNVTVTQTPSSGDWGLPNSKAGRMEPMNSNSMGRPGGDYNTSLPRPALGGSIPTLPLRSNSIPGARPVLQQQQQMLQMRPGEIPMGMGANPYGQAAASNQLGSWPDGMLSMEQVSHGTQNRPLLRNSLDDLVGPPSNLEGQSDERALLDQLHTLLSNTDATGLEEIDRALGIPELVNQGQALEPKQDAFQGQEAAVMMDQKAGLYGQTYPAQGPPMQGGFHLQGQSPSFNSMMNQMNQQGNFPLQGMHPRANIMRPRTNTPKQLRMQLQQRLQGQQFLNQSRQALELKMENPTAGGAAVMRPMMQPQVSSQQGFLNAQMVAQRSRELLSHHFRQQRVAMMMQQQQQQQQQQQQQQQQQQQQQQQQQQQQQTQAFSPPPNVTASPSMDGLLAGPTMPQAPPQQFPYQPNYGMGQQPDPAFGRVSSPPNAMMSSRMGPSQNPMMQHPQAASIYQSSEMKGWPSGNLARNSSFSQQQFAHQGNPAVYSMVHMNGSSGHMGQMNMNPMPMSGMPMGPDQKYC
Nuclear receptor subfamily 5 group A member 2 (Homo sapiens), sequence (O00482 whole entry, looked up): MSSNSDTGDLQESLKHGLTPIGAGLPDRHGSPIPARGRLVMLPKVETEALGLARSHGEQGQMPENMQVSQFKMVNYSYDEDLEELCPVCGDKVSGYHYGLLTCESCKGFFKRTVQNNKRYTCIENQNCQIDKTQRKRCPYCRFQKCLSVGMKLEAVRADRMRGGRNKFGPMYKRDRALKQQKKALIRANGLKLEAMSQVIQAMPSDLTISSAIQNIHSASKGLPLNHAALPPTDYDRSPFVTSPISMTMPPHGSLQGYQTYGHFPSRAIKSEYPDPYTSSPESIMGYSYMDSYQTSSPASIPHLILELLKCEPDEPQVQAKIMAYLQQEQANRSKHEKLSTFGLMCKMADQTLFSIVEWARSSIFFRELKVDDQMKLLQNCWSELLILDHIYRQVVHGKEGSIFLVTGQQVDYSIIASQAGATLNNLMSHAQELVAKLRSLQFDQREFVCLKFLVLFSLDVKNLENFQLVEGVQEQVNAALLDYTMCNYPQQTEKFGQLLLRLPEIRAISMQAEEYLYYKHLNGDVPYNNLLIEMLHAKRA
Nuclear receptor coactivator 1 (Homo sapiens), sequence (Q15788 whole entry, looked up, the tested form may be a part): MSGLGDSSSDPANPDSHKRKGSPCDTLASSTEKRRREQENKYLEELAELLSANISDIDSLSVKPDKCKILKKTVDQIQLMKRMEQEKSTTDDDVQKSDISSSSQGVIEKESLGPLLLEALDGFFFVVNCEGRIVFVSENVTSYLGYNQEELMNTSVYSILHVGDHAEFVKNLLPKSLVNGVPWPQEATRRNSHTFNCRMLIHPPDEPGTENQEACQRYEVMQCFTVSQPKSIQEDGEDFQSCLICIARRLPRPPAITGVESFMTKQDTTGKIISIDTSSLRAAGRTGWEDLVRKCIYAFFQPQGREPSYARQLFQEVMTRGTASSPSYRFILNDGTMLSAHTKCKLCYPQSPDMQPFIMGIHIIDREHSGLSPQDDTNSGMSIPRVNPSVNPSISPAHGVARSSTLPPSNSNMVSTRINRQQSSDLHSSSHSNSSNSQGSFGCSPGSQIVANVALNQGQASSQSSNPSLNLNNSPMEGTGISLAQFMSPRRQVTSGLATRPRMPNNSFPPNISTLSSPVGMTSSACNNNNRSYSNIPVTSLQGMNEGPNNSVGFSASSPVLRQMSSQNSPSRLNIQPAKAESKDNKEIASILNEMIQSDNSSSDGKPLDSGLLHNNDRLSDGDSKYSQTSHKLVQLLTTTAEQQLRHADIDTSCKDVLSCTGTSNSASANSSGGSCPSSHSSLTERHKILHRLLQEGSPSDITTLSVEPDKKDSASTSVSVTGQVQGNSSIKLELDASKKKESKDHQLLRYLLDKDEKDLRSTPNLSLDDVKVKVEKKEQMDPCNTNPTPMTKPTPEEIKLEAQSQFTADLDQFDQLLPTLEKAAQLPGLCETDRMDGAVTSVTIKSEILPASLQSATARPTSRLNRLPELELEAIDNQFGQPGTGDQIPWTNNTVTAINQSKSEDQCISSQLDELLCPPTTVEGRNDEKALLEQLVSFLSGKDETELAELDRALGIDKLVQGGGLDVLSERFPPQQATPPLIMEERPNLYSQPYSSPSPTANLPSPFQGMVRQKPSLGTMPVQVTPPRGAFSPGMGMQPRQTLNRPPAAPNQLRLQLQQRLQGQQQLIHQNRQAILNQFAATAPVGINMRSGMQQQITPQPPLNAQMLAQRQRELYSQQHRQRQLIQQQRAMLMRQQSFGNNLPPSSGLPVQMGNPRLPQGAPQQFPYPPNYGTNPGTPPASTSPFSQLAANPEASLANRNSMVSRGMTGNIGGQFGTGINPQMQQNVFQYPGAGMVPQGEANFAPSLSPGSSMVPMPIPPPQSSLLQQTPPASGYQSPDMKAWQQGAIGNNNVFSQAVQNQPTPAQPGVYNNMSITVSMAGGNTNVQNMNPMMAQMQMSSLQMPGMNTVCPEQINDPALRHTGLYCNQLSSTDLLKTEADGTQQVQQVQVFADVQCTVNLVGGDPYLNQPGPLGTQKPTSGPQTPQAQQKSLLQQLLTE
Steroidogenic factor 1 (Homo sapiens), sequence (Q13285 whole entry, looked up, the tested form may be a part): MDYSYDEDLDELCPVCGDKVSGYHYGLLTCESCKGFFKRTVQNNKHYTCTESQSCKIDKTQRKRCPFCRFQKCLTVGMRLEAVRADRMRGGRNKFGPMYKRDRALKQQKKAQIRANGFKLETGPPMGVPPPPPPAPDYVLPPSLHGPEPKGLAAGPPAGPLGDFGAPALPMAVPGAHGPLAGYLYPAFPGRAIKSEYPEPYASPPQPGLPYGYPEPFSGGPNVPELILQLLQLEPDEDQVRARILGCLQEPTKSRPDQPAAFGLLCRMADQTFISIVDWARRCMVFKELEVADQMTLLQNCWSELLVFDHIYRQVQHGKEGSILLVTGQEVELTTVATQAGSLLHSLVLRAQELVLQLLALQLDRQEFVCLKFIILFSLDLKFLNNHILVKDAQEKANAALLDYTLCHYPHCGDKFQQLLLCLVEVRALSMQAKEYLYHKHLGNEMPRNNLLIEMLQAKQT

Broadly, the inhibition is the relative decrease from the control value, in per cent. `OCC1OC(n2ccc3c(NO)ncnc32)C(O)C1O` (stereo not given): the inhibition in [1] is 93.2% (active); in experiment [2] it was 88.2% (active); in experiment [3], 48.2% (active); in experiment [4] it was 87.4% (active); in [5] it was 93.5% (active); in experiment [6], 108% (active). For the same compound, the inhibition was 97% (active) in [7], 96% (active) in experiment [8], 53.9% (active) in [9] and 51.5% (active) in [10].
In the case of `O=C(O)c1ccccc1C(=O)Nc1ccc(Oc2cccc3ccccc23)cc1`, the inhibition is 26% in [1]; 32.2% (active) in experiment [2]; 28% in experiment [3]; 21.7% in experiment [4]; 34.5% (active) in experiment [5]; 29.8% in experiment [6]. In addition, the inhibition was 57% (active) in [7], 13.4% in [8], 77.6% (active) in experiment [9] and 75.2% (active) in experiment [10].
Consider `COc1ccc(/C=C2\SC(=O)N(CCCC(=O)Nc3ccc(C(=O)O)cc3)C2=O)cc1`, for which the inhibition in experiment [1] was 78% (active); in [2], 71.8% (active); in experiment [3] it was 72.8% (active); in experiment [4] it was 63.3% (active); in experiment [5] it was 74.1% (active); in experiment [6], 75.4% (active). The inhibition is 71.5% (active) in experiment [7], 58.1% (active) in experiment [8], 88.3% (active) in experiment [9] and 93.3% (active) in [10].
As for `O=C(Nc1nc2ccccc2[nH]1)c1ccccc1F`, the inhibition in experiment [1] was 27.6%; in experiment [2], 19.6%; in experiment [3] it was -26.7%; in experiment [4] it was 11.2%; in experiment [5], -0.87%; in [6], -32.3%. In addition, the inhibition in experiment [7] was 13.5%; in experiment [8], -10.4%; in experiment [9], 43.9% (active); in [10] it was 67.2% (active).
For `CC1=C(C(=O)OCc2ccc3c(c2)OCO3)C(c2ccc(F)cc2)NC(=O)N1` (stereo not given), the inhibition in experiment [1] was 77.2% (active); in experiment [2], 66.2% (active); in [3] it was 70.7% (active); in experiment [4], 67.6% (active); in experiment [5], 49.1% (active); in experiment [6] it was 71.3% (active). Besides, the inhibition in experiment [7] was 62.8% (active); in experiment [8], 85.2% (active); in experiment [9], 16.1%; in [10], 58.7% (active).
As to `O=C(Nc1nc2cc3c(cc2s1)OCCO3)C1=COCCO1`, the inhibition in [1] was 30.4%; in experiment [2] it was 26.9%; in experiment [3], -78.2%; in [4], 13.4%; in [5], 24.4%; in experiment [6] it was -3.27%. In addition, the inhibition in [7] is 52.2% (active); in [8], 4.13%; in experiment [9], 70.8% (active); in [10] it was 81.6% (active).
As to `O=c1ccc2ccccc2c2ccccc12`, the inhibition is 73.2% (active) in [1]; 70.8% (active) in [2]; 58.7% (active) in experiment [3]; 70% (active) in [4]; 76.7% (active) in experiment [5]; 93.6% (active) in experiment [6]. Besides, the inhibition in [7] was 90.3% (active); in experiment [8] it was 88.1% (active); in [9], 68.3% (active); in [10], 84.5% (active).
Take `CC(C)(C)c1ccc(-c2noc(CCC(N)=O)n2)cc1`: the inhibition in experiment [1] was 65.2% (active); in experiment [2] it was 51.9% (active); in [3], 59.7% (active); in experiment [4], 56.7% (active); in experiment [5] it was 58.9% (active); in [6], 70% (active). Also, the inhibition was 60.8% (active) in [7], 58.4% (active) in [8], 83.6% (active) in [9] and 94.2% (active) in [10].
Regarding `CC[C@H](C)[C@@H]1NC(=O)[C@@H](CC(C)C)NC(=O)[C@H](C(C)C)NC(=O)[C@H]2CSSC[C@H](NC1=O)C(=O)N2` (cyclo(C[dC]V[dL]I); disulfide 1-2), the inhibition in experiment [1] is 99.9% (active); in experiment [2], 98.3% (active); in experiment [3] it was 99.6% (active); in [4], 98% (active); in [5], 96% (active); in [6] it was 109% (active). Further, the inhibition in experiment [7] is 97.7% (active); in experiment [8] it was 97.5% (active); in [9] it was 98.3% (active); in [10], 99.6% (active).
Consider `COC(=O)c1ccccc1-c1c2ccc(=N)cc-2oc2cc(N)ccc12`, for which the inhibition in experiment [1] was 35%; in [2], 55.2% (active); in [3] it was 28.7%; in experiment [4], 48.3% (active); in experiment [5], 62.2% (active); in experiment [6] it was 109% (active). Further, the inhibition in experiment [7] is 79.1% (active); in [8] it was 88% (active); in experiment [9], 21.2%; in [10], 3.71%.
Consider `Cc1ccc(NC(=O)O/N=C/c2c(C)nn(C(C)(C)C)c2C)cc1Cl`, for which the inhibition was 90.4% (active) in [1]; 88% (active) in [2]; 87.3% (active) in experiment [3]; 85.3% (active) in [4]; 88.2% (active) in [5]; 93% (active) in experiment [6]. For the same compound, the inhibition was 89.2% (active) in [7], 86.5% (active) in experiment [8], 94.6% (active) in [9] and 98.3% (active) in experiment [10].
For `CCCN(CCC)C1=CC(=[N+]2CCCC2)CC(C)(C)C1`, the inhibition in experiment [1] is 25.5%; in [2], 56.8% (active); in [3], 36.1%; in experiment [4] it was 55.3% (active); in [5], 38.3% (active); in [6] it was 106% (active). Further, the inhibition in experiment [7] is 78.8% (active); in experiment [8], 86.6% (active); in [9], 29%; in [10], 18.8%.
In the case of `CC1CCc2c(sc(NC(=O)CSc3ncn[nH]3)c2C#N)C1` (stereo not given), the inhibition was 56% (active) in [1]; 66.1% (active) in [2]; 31.9% in experiment [3]; 61.4% (active) in experiment [4]; 32.5% (active) in experiment [5]; 56.7% (active) in experiment [6]. Besides, the inhibition in [7] is 39.5%; in experiment [8] it was 61.9% (active); in experiment [9] it was 87% (active); in [10], 90.2% (active).
Consider `Oc1ccc(CCNc2ncnc3ccc(Cl)cc23)cc1`, for which the inhibition in [1] is 64.9% (active); in experiment [2] it was 61.6% (active); in experiment [3], 60.8% (active); in [4], 62% (active); in experiment [5] it was 43.6% (active); in experiment [6], 70.5% (active). The inhibition in experiment [7] is 68.7% (active); in experiment [8], 78.6% (active); in experiment [9] it was 26.7%; in [10] it was 65.6% (active).
For the compound `CC(C)(C)C(=O)/C(=C/c1ccc(Cl)cc1)n1cncn1`, the inhibition in experiment [1] is 73.4% (active); in experiment [2], 64.5% (active); in experiment [3], 40.2%; in experiment [4], 59.1% (active); in experiment [5], 78.4% (active); in experiment [6], 70.4% (active). The inhibition was 77% (active) in [7], 78.9% (active) in experiment [8], 51.1% (active) in [9] and 79.7% (active) in experiment [10].
